The campaign covered roughly 300,000 compounds. About 2,500 (0.83%) were called active.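 The calls were made as follows: active = inhibition above the mean of all tested compounds plus 3 SD, set per screening campaign (cut at about 24% in these data); inactive = the rest.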 Many of the other results were omitted from the sample, so actives are more common in it than they were.
What follows are compounds tested on tRNA 2'-phosphotransferase TPT1 (Candida albicans SC5314) (assay: Candida albicans TPT1 enzyme inhibitors, primary screen, biochemical, fluorescence polarization (AID 1962;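 also: plate controls were DMSO alone for no effect and ferristatin control at 100 nM for full effect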)). Conditions: recombinant caTPT1, FP RNA substrate dephosphorylation; at 5 µM; active compounds read high.
`O=C(N/N=C/c1c[nH]c2ccccc12)c1ccccc1O` was tested, and the inhibition was -1.65% (inactive).
For `CCOc1cc(-c2cc(-c3ccc(NC(C)=O)cc3)nc(N)c2C#N)ccc1O`, the inhibition was 2.32% (inactive).
`COC(=O)Cc1[nH]n(-c2nc3ccccc3s2)c(=O)c1C(C)=Nc1ccc(OC)cc1` was tested, and the inhibition was 1.09% (inactive).
`Cc1ccc(C(=O)NCC(=O)OCC(=O)Nc2cccc(S(=O)(=O)N3CCCC3)c2)cc1C` was tested, and the inhibition was -0.56% (inactive).
With `Nn1c(SCC(=O)Nc2nccs2)nncc1=O` the inhibition was 0.93% (inactive).
With `Cc1cc(/C=N/NC(=O)c2cccnc2)c(C)n1CC(C)C` the inhibition was -3.6% (inactive).
With `CCC(=O)N1c2ccc(S(=O)(=O)NCc3ccco3)cc2CC1C` (configuration not stated) the inhibition was -4.88% (inactive).
For `O=S1(=O)CCO[C@H]2Cc3ccccc3[C@H]2N1Cc1ccccc1`, the inhibition was 3.47% (inactive).
In the case of `COc1cccc(C2CC(c3cccs3)=NN2C(=O)CSC2=NCCS2)c1OC` (configuration not stated), the inhibition is reported as -2.93% (inactive).
With `CN(C)C1=NC[C@H](Cc2ccccc2)N1CCc1ccc(F)cc1` the inhibition was -4.71% (inactive).
In the case of `Cc1nc(-c2ccc(Cl)cc2)sc1C1(C)CC(c2ccccc2F)=NO1` (configuration not stated), the inhibition is reported as 1.26% (inactive).
For `NS(=O)(=O)c1ccc(-c2ccc(/C=C3\SC(=O)NC3=O)o2)cc1`, the inhibition was 0.01% (inactive).
`COc1cccc(/C=C(/CC(=O)Nc2ccc(N3CCOCC3)cc2)c2nc3ccccc3s2)c1` was tested, and the inhibition was 9.31% (inactive).
`NC(=O)NCCCC(=O)O` was tested, and the inhibition was -0.59% (inactive).
With `COc1ccc(CCN2C(=O)C(C)=C(C)C2=O)cc1OC` the inhibition was 1.36% (inactive).
For `CSc1ncccc1C(=O)Nc1nc2ccc(F)cc2s1`, the inhibition was -0.86% (inactive).
In the case of `CC(C)(C)c1ccc(C(=O)NCCn2c(N)c(C#N)c3nc4ccccc4nc32)cc1`, the inhibition is reported as 9.05% (inactive).
With `Cc1ccc(Nc2ccccc2N)cc1` the inhibition was 38.5% (active).
In the case of `COc1ccc(C(=O)CC(=O)c2ccc(C)cc2)c(O)c1`, the inhibition is reported as -1.28% (inactive).
`O=C1CN(C(=O)c2ccccc2F)C(c2ccc(F)cc2)c2cc(F)ccc2N1` (configuration not stated) was tested, and the inhibition was 0.25% (inactive).
In the case of `CCOC(=O)c1oc2c(CN3CCN(CCO)CC3)c(O)c(CC)cc2c(=O)c1-c1nc2ccccc2s1`, the inhibition is reported as -0.54% (inactive).
In the case of `CCN1CCN(C(=O)N[C@@H](C(=O)N[C@@H]2C(=O)N3C(C(=O)O)=C(CSc4nnnn4C)CS[C@H]23)c2ccc(O)cc2)C(=O)C1=O`, the inhibition is reported as -2.09% (inactive).
For `CC(C(=O)N1CCN(c2ccccc2F)CC1)c1ccc([N+](=O)[O-])cc1` (configuration not stated), the inhibition was 0.08% (inactive).
In the case of `CCOC(=O)C(C)N(c1ccccc1Cl)S(C)(=O)=O` (configuration not stated), the inhibition is reported as 0.94% (inactive).
With `COC(=O)Cn1cnc2scc(-c3ccc(C)c(C)c3)c2c1=O` the inhibition was 1.3% (inactive).
With `CC(=O)c1sc(N/N=C\c2ccc(C)cc2)nc1C` the inhibition was 17.2% (inactive).
For `CC(C)(Oc1ccc(C2CC2(Cl)Cl)cc1)C(=O)O` (configuration not stated), the inhibition was -2.25% (inactive).
For `CO[C@@H]1[C@@H](OC(N)=O)[C@@H](O)C(Oc2ccc3c(O)c(NC(=O)c4ccc(O)c(CC=C(C)C)c4)c(=O)oc3c2C)OC1(C)C` (some centres not stated), the inhibition was -0.98% (inactive).
In the case of `Cc1ccc(-n2c(C)cc(/C=N/Nc3ccc([N+](=O)[O-])cn3)c2C)c(C)c1`, the inhibition is reported as 66.7% (active).
`Cc1ccc(CSCC2Nc3ccc(C(=O)N4CCN(c5ccc(F)cc5)CC4)cc3NC2=O)cc1` (configuration not stated) was tested, and the inhibition was 133% (active).
In the case of `CCCCCCc1cc2cc(-c3nnc(-c4ccccc4)o3)c(=O)oc2cc1O`, the inhibition is reported as 133% (active).
`COC(=O)c1ccc(Sc2ccc(F)cc2)c(N)c1` was tested, and the inhibition was 1.95% (inactive).
`O=C(N/N=C/c1sc(N2CCCCC2)nc1-c1cccs1)c1cccnc1` was tested, and the inhibition was 61.1% (active).
For `O=C(c1cccc(F)c1)N1CCN(c2ccc([N+](=O)[O-])c(N3CCCCC3)c2)CC1`, the inhibition was -2.61% (inactive).
In the case of `COc1cc(/C=C(\C#N)c2nc3c(s2)CC(C)CC3)ccc1O` (configuration not stated), the inhibition is reported as 128% (active).
With `COc1ccccc1NC(=O)COC(=O)c1ccccc1SCC(=O)N1CCCC1` the inhibition was 0.11% (inactive).
With `O=C(COC(=O)c1cnccn1)Nc1cccc2ccccc12` the inhibition was -2.21% (inactive).
In the case of `Cc1ccc2nc(/C(C#N)=C\c3ccc(OC(=O)c4cccs4)cc3)[nH]c2c1`, the inhibition is reported as 4.21% (inactive).
`COc1ccc(N2CC(C)Cn3c2nc2c3c(=O)n(Cc3ccccc3F)c(=O)n2C)c(OC)c1` (configuration not stated) was tested, and the inhibition was 1.36% (inactive).
In the case of `CCC(C)Sc1nc(C)nc2c1c(=O)n(C)c(=O)n2C` (configuration not stated), the inhibition is reported as -1.63% (inactive).
`CN1CCN(Cc2nc3cc(NC(=O)COc4ccc([N+](=O)[O-])cc4)ccc3n2C)CC1` was tested, and the inhibition was -2.77% (inactive).
In the case of `Cc1ccccc1OCCOc1ccc([N+](=O)[O-])cc1/C=N/n1cnnc1`, the inhibition is reported as 2.12% (inactive).
With `C/[N+]([O-])=C\c1ccc([N+](=O)[O-])o1` the inhibition was -5.74% (inactive).
For `Cc1c(C(=O)OC(C)C)sc(NC(=O)c2cccnc2)c1C#N`, the inhibition was 31.6% (active).
With `N#CCc1ccc(NC(=O)c2ccccc2C(=O)Nc2ccc(CC#N)cc2)cc1` the inhibition was -2.77% (inactive).
For `CCOC(=O)/C(C#N)=C/c1ccc(OCC(=O)Nc2ccccc2)c(OC)c1`, the inhibition was -2.78% (inactive).
With `COc1cccc(-n2c(N)cc(=O)nc2SCC(=O)Nc2cc(C)on2)c1` the inhibition was -0.29% (inactive).
`CCc1nn(CCCC(=O)NC(C)c2ccccc2)c(=O)c2cc3occc3n12` (configuration not stated) was tested, and the inhibition was -2.3% (inactive).
For `Cc1nc2sc(C(=O)c3ccccc3)c(N)c2c2c1CCCC2`, the inhibition was -0.9% (inactive).
In the case of `Oc1ccc(N=Cc2c(O)ccc3ccccc23)cc1`, the inhibition is reported as 78.9% (active).
`CN=c1scc(-c2cc(OC)ccc2OC)n1/N=C/c1c(C)[nH]c2ccccc12` was tested, and the inhibition was 62.6% (active).
In the case of `O=C(O)c1ccc2c(c1)C(=O)N(c1ccc(/C=C/C(=O)c3ccccc3)cc1)C2=O`, the inhibition is reported as 17.6% (inactive).
In the case of `Cc1c(C)c2ccc(OCC(=O)N3CCC(C(=O)O)CC3)c(C)c2oc1=O`, the inhibition is reported as -2.74% (inactive).
In the case of `COC(=O)c1c(C)oc(C)c1S(=O)(=O)Nc1ccc(C(C)C)cc1`, the inhibition is reported as -2.31% (inactive).
In the case of `CCn1c(CC(=O)Nc2ccc(C)cc2)nnc1SCC(=O)Nc1nc(C)cs1`, the inhibition is reported as 2.53% (inactive).
In the case of `CC1CCN(C(=O)c2ccc3c(=O)n4c(nc3c2)CCCCC4)CC1`, the inhibition is reported as -0.96% (inactive).
`CCN1C(=O)N[C@@H](c2ccccc2)[C@H](C(C)=O)[C@H]1C` was tested, and the inhibition was 1.78% (inactive).
With `Cc1ccc(S(=O)(=O)N2CCN=C2SCc2c(F)cccc2Cl)cc1` the inhibition was -3.87% (inactive).
In the case of `CCOc1ccc(-n2c(O)c(/C=N/Nc3nc(C)cc(C)n3)c3ccccc3c2=O)cc1`, the inhibition is reported as -0.65% (inactive).
In the case of `OCC[C@H]1C[C@H](O)[C@@H](O)[C@]2(Cc3ccccc3CO2)O1`, the inhibition is reported as 1.4% (inactive).
In the case of `CCCCN(CC)C(=O)C1CCCN(S(=O)(=O)c2cccc3nsnc23)C1` (configuration not stated), the inhibition is reported as -2.13% (inactive).
For `N#CC1=C(N)Oc2c(ccc3cccnc23)C1c1ccncc1` (configuration not stated), the inhibition was 0.31% (inactive).
`N#C/C(=C\c1ccc(N2CCOCC2)o1)C(=O)N1CCOCC1` was tested, and the inhibition was 153% (active).
For `COc1ccccc1C(=O)NCCC(=O)NCC(c1ccco1)N1CCCCC1` (configuration not stated), the inhibition was 1.82% (inactive).
With `Cc1ccc(S(=O)(=O)N2[C@@H](c3cccc(Cl)c3)C(C(=O)O)=CC[C@H]2c2ccc(Cl)c(Cl)c2)cc1` the inhibition was 0.18% (inactive).
`CCN1/C(=C/c2ccc3ccc(C)cc3[n+]2CC)Sc2ccccc21` was tested, and the inhibition was 49.5% (active).
For `CSCCC(NC(=O)c1ccc(Cl)cc1Cl)C(=O)NNC(=O)c1csc(N2CCOCC2)n1` (configuration not stated), the inhibition was 1.09% (inactive).
For `COCCNC(=O)/C(C#N)=C/c1nc(N(C)C)n(-c2ccc(F)cc2)c1Cl`, the inhibition was 1.88% (inactive).
In the case of `O=C(Nc1cccc(F)c1)c1cc(-c2ccco2)nc2ccccc12`, the inhibition is reported as 14.1% (inactive).
In the case of `O=C(Cc1c[nH]c2ccccc12)OCCOC(=O)Cc1c[nH]c2ccccc12`, the inhibition is reported as 0.4% (inactive).
For `COc1ccc(C(=O)N/N=c2\oc3ccccc3cc2C(N)=O)cc1`, the inhibition was 4.71% (inactive).
In the case of `Cc1cc(/C=C2/C(=N)N3C(=NC2=O)SN=C3S(C)(=O)=O)c(C)n1-c1ccccc1`, the inhibition is reported as 4.75% (inactive).
`COc1cc(/C=C2/C(=O)NN(c3cccc(Cl)c3)C2=O)cc(Br)c1O` was tested, and the inhibition was 130% (active).
For `Cn1cc[n+](C)c1COc1ccc(C=O)cc1`, the inhibition was -0.82% (inactive).
For `S=C(Nc1cccc(Br)c1)N1CCn2cccc2C1c1cccnc1` (configuration not stated), the inhibition was 1.48% (inactive).
For `Nc1nonc1-n1nnc(C(=O)N/N=C/c2cc(Br)ccc2O)c1CSC1=NCCS1`, the inhibition was 24.7% (active).
With `CCOC(=O)Nc1ccc2c(c1)N(C(=O)CCCl)c1ccccc1[S@]2=O` the inhibition was 1.44% (inactive).
`CC(=O)Nc1ccc(S(=O)(=O)NCC(=O)OCc2cc(=O)oc3ccc4ccccc4c23)cc1` was tested, and the inhibition was 2.61% (inactive).
For `COc1ccc(C2=NN(C(=O)c3ccccc3C(=O)O)C(c3ccccc3O)C2)cc1` (configuration not stated), the inhibition was 35.3% (active).
In the case of `Cc1ccc(Nc2nnc(SCC(=O)c3cc4ccccc4o3)s2)cc1C`, the inhibition is reported as 9.66% (inactive).
`CCn1c(/C=C/c2ccc([N+](=O)[O-])o2)nc2ccccc2c1=O` was tested, and the inhibition was 25.2% (active).
`Cc1cc(C)c(/C=C2\C(=O)Nc3ccccc32)[nH]1` was tested, and the inhibition was 101% (active).
In the case of `CC(C)C[C@@H](N)c1nnc(SCC(=O)c2ccc(Cl)cc2)o1`, the inhibition is reported as 3.05% (inactive).
With `Cc1[nH]c(C)c(S(=O)(=O)N2CCN(c3cccc(C(F)(F)F)c3)CC2)c1C(=O)N1CCCCC1` the inhibition was -0.13% (inactive).
`COc1cc(N=Cc2c(O)[nH]c3ccccc23)cc(OC)c1OC` was tested, and the inhibition was -0.99% (inactive).
`Cc1cc(C)nc(N/N=C/c2ccc([N+](=O)[O-])o2)n1` was tested, and the inhibition was -2.07% (inactive).
In the case of `N#C/C(=C/c1ccc(N2CCCCC2)o1)C(=O)NCCc1c[nH]c2ccccc12`, the inhibition is reported as 178% (active).
